{"source": "PubChem BioAssay AID720646", "about": "(Broad Institute, 2013)", "note": "Screen size: about 1,000 compounds; about 25 (2%) were called active.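 How the source made its calls: active means fitted rise in melting shift crosses a set limit at or below the top valid dose tested; inconclusive means flat fit at mid-level activity, or a poor quality fit; inactive means the rest.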 Only a sample is shown."}
{"molecular_target": "Fibroblast growth factor 22 (Homo sapiens) (UniProt Q9HCT0)", "sequence (Q9HCT0 whole entry, looked up)": "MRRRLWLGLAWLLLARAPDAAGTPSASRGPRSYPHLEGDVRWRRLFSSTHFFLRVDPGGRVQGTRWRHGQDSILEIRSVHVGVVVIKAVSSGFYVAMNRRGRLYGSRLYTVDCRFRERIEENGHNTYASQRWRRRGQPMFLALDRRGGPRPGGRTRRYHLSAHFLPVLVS", "test": "FGF22 melting temperature shift by ligands – biophysical, thermal shift, cherry-pick retest, FGF22 synaptogenesis inhibitor project, dose response (AID 720646)", "details": "recombinant FGF22 thermal shift, SYPRO orange fluorescence; series mostly up to 38 µM"}
{"smiles": "O=C(N/N=C/c1ccc(OCc2ccccc2)cc1)c1ccc(O)cc1", "outcome": "inactive"}
{"smiles": "CN1C(=O)c2cc(NC(=O)c3cccc(F)c3)ccc2OC[C@@H]2O[C@H](CC(=O)N3CCc4ccccc4C3)CC[C@@H]21", "outcome": "inactive"}
{"smiles": "CNC[C@@H]1Oc2ccc(NC(=O)C3CCCCC3)cc2C(=O)N([C@@H](C)CO)C[C@H]1C", "outcome": "inactive"}
{"smiles": "O=C(c1ccccc1F)N1CC(=O)N2[C@H](C1)[C@H](c1ccc(-c3ccc(F)cc3)cc1)[C@@H]2CO", "outcome": "inactive"}
{"smiles": "CCCCN1CC(N2CCN(Cc3cccc(C)c3)CC2)CS1(=O)=O", "note": "(stereo unspecified)", "outcome": "inactive"}
{"smiles": "O=C(Cc1cccnc1)N[C@H]1CC[C@H](CCn2cc(-c3ccccc3F)nn2)O[C@H]1CO", "outcome": "inactive"}
{"smiles": "CC(=O)NC[C@@H]1[C@@H](c2ccccc2)[C@@H](CO)N1C(=O)Cc1cccnc1", "outcome": "inactive"}
{"smiles": "O=S(=O)(ON(c1ccccc1)S(=O)(=O)c1ccccc1)c1ccccc1", "outcome": "inactive"}
{"smiles": "O=C1C=CCCN1C(=O)/C=C/c1ccc(F)cc1", "outcome": "inactive"}
{"smiles": "CC(=O)N1c2ccc(S(=O)(=O)N3CCC(C(=O)NCc4ccc(F)cc4)CC3)cc2CC1C", "note": "(stereo unspecified)", "outcome": "inactive"}
{"smiles": "CCCOc1ccc(NC(=O)CC2C(=O)N(C)C(=S)N2Cc2ccc3c(c2)OCO3)cc1", "note": "(stereo unspecified)", "outcome": "inactive"}
{"smiles": "Cc1cccc(S(=O)(=O)N2C[C@@H](O)COC[C@H]3O[C@H](CC(=O)Nc4ccc(-c5ccccc5)cc4)CC[C@@H]32)c1", "outcome": "inactive"}
{"smiles": "Cc1c(CCO)sc[n+]1CC(=O)OC12CC3CC(CC(C3)C1)C2", "outcome": "inactive"}
{"smiles": "COc1cc(NC(=O)c2ccc3c(c2)OCO3)ccc1NC(=O)c1cccs1", "outcome": "inactive"}
{"smiles": "O=C(N[C@@H]1C=C[C@H](CC(=O)N2CCCCC2)O[C@H]1CO)c1cccc(F)c1", "outcome": "inactive"}
{"smiles": "CS(=O)(=O)c1ccc2nc(NC(=O)c3ccc(Cl)nc3)sc2c1", "outcome": "inactive"}
{"smiles": "CC(=O)Nc1ccc(S(=O)(=O)N(CCc2ccccc2)CC(=O)N/N=C/c2ccc(C(=O)O)cc2)cc1", "outcome": "inactive"}
{"smiles": "COCCN(C(=O)C(C)C)c1nnc(-c2ccc(C(C)(C)C)cc2)s1", "outcome": "inactive"}
{"smiles": "Cc1ccc(NC(=O)Nc2cccnc2)cc1", "outcome": "inactive"}
{"smiles": "CN1C(=O)c2cccc3c(N)ccc(c23)C1=O", "outcome": "inactive"}
{"smiles": "O=C(N/N=C/c1ccc([N+](=O)[O-])cc1)c1c[nH]c2ccccc12", "outcome": "inactive"}
{"smiles": "O=C(Nc1ccccc1F)N1[C@H](CO)[C@H]2c3ccccc3NC[C@H]21", "outcome": "inactive"}
{"smiles": "C[C@@H]1CN([C@@H](C)CO)S(=O)(=O)c2ccc(-c3ccncc3)cc2O[C@@H]1CN(C)C(=O)Nc1ccc(F)cc1", "outcome": "inactive"}
{"smiles": "O=C(NN1C(=O)C2C3C=CC(O3)C2C1=O)c1ccccc1", "note": "(stereo unspecified)", "outcome": "inactive"}
{"smiles": "COc1ccccc1C(=O)NNC(=O)c1ccc(NC(=O)c2ccccc2)cc1", "outcome": "inactive"}
{"smiles": "NS(=O)(=O)c1cccc(NC(=O)COC(=O)c2cc([N+](=O)[O-])ccc2N2CCCC2)c1", "outcome": "inactive"}
{"smiles": "COc1ccccc1NC(=O)N1[C@H](C#N)[C@H](c2ccccc2)[C@H]1CO", "outcome": "inactive"}
{"smiles": "OC[C@H]1[C@H](c2ccc(-c3cccnc3)cc2)[C@H]2CN(Cc3ccccn3)CCCCN21", "outcome": "inactive"}
{"smiles": "O=C(Nc1nnc(-c2ccccc2F)s1)c1ccccc1F", "outcome": "inactive"}
{"smiles": "C[C@H]1CN([C@@H](C)CO)C(=O)Cc2cc(NC(=O)Cc3cn(C)c4ccccc34)ccc2O[C@@H]1CN(C)Cc1ccccc1", "outcome": "inactive"}
{"smiles": "CC(C)NC(=O)N(C)C[C@@H]1Oc2c(NC(=O)c3nc4ccccc4s3)cccc2C(=O)N([C@H](C)CO)C[C@H]1C", "outcome": "inactive"}
{"smiles": "O=C(C[C@H]1CC[C@H]2[C@@H](COC[C@H](O)CN2S(=O)(=O)c2cccc(Cl)c2)O1)Nc1ccccc1", "outcome": "inactive"}
{"smiles": "COc1ccc(-c2ccc([C@H]3[C@H]4CN(C(=O)c5ccc6c(c5)OCO6)CCCCN4[C@H]3CO)cc2)cc1", "outcome": "inactive"}
{"smiles": "O=C(N/N=C/c1c[nH]c2ccccc12)c1cc2ccccc2o1", "outcome": "inactive"}
{"smiles": "COc1cc([N+](=O)[O-])ccc1NC(=O)CN1CCCC1", "outcome": "inactive"}
{"smiles": "COCC(=O)Nc1ccc2c(c1)OC[C@H](C)N(C)C[C@@H](C)[C@@H](OC)CN(C)C2=O", "outcome": "inactive"}
{"smiles": "Cc1ccc(S(=O)(=O)NCCC(=O)Nc2ccc(C)c(Cl)c2)cc1C", "outcome": "inactive"}
{"smiles": "COc1ccc(-c2cc(=O)oc3cc(OCC(=O)N[C@@H](Cc4c[nH]c5ccccc45)C(=O)O)ccc23)cc1", "outcome": "inactive"}
{"smiles": "C[C@H]1CN([C@@H](C)CO)S(=O)(=O)c2ccc(C3=CCCC3)cc2O[C@H]1CN(C)C(=O)Nc1ccc2c(c1)OCO2", "outcome": "inactive"}
{"smiles": "O=C(C[C@H]1C[C@@H]2c3cc(NC(=O)Nc4ccc(C(F)(F)F)cc4)ccc3O[C@@H]2[C@@H](CO)O1)NCC1CC1", "outcome": "inactive"}
{"smiles": "CC(C)(C)N1C(=O)c2c(C(=O)OCc3ccccc3)[nH]c(-c3ccccc3)c2C1=O", "outcome": "inactive"}
{"smiles": "Cc1ccc(S(=O)(=O)Nc2nc3ccccc3s2)cc1[N+](=O)[O-]", "outcome": "inactive"}
{"smiles": "O=C(N/N=C/c1ccc(Cl)c(Cl)c1)c1ccc2nc[nH]c2c1", "outcome": "inactive"}
{"smiles": "O=C(COc1ccc([N+](=O)[O-])cc1)Nc1cccc(C(=O)Nc2ccccc2C(=O)O)c1", "outcome": "inactive"}
{"smiles": "O=C(NCCc1c[nH]c2ccccc12)C(=O)NCC1CCCO1", "note": "(stereo unspecified)", "outcome": "inactive"}
{"smiles": "Cc1ccc(NC(=O)O/N=C/c2cccc([N+](=O)[O-])c2)cc1", "outcome": "inactive"}
{"smiles": "Cc1ccc(S(=O)(=O)N(C)C[C@@H]2Oc3cc(C4=CCCC4)ccc3S(=O)(=O)N([C@@H](C)CO)C[C@@H]2C)cc1", "outcome": "inactive"}
{"smiles": "CCn1ccnc1CN(C)C(=O)c1ccc2nc(Cc3ccc(OC)cc3)oc2c1", "outcome": "inactive"}
{"smiles": "C[C@@H]1CCCCO[C@@H](CN(C)Cc2ccncc2)[C@H](C)CN([C@H](C)CO)C(=O)c2cc(NC(=O)Cc3ccccc3)ccc2O1", "outcome": "inactive"}
{"smiles": "C[C@@H]1CN([C@H](C)CO)S(=O)(=O)c2ccc(-c3ccncc3)cc2O[C@@H]1CN(C)C(=O)Nc1ccc(C(F)(F)F)cc1", "outcome": "inactive"}
{"smiles": "CC(C)NC(=O)N1C[C@@H]2[C@H](c3ccccc31)[C@H](CO)N2C(=O)c1ccccn1", "outcome": "inactive"}
